The text below walks through data of PubChem BioAssay AID2553 (Johns Hopkins Ion Channel Center, 2010).

Screen size: about 310,000 compounds; about 3,300 (1.1%) were called active. The sample holds actives, similar compounds and a random draw of the others, so the mix is not that of the screen.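 How the source made its calls: active means B-score under library mean minus 3 SD, initial fluorescence not abnormally high, positive integrated signal ratio; inactive means the rest.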

Short transient receptor potential channel 6 (Mus musculus), sequence (Q61143 whole entry, looked up): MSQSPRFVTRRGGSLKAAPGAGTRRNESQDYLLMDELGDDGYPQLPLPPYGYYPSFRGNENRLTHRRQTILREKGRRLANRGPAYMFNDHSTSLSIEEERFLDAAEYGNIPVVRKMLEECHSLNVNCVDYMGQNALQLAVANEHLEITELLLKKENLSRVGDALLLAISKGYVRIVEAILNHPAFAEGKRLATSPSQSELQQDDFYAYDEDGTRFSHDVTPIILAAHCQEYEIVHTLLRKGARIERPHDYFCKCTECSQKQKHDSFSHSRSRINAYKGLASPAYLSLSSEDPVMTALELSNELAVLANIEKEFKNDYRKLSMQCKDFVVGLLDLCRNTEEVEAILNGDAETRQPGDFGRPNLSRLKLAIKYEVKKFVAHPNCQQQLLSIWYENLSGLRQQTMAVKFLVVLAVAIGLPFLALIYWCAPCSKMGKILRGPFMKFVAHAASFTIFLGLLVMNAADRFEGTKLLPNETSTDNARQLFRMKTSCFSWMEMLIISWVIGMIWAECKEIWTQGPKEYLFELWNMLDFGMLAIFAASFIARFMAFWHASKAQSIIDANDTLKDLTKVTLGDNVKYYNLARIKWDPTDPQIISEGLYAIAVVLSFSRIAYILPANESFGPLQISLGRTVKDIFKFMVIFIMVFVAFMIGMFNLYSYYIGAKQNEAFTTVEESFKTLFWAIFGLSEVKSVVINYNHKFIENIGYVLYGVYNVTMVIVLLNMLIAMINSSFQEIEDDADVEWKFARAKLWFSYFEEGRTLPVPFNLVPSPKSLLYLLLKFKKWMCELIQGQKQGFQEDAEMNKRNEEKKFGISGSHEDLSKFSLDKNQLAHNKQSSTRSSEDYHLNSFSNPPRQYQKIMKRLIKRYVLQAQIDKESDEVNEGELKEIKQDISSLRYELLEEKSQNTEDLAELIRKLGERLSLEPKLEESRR

The assay addresses Short transient receptor potential channel 6 (Mus musculus) (UniProt Q61143). Nature of the assay: mouse TRPC6 channel inhibitors, primary screen, cell-based, HEK293, membrane potential dye (AID 2553).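 On B-score: B-score derived from integrated fluorescence ratio over the kinetic read; more negative B-score means stronger inhibition of depolarization.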 As to conditions: ACh-evoked depolarization, at 10 µM; hits give low values.
Turning to `CCOc1ccccc1N1CCN(C(=O)c2ccc3[nH]c(C)c(C)c3c2)CC1`, the B-score result was “inactive”.
Regarding `CCOC(=O)N1CCC(NC(=O)CN2C(=O)COc3ccc(C(C)(C)C)cc32)CC1`, the B-score was -7.85 (active).
With `CCOC(=O)c1sc(N(Cc2ccccc2)C(=O)CN2C(=O)CN(C)C2=O)nc1C`, the B-score entry is “inactive”.
Take `COC(=O)c1c(-c2cccs2)csc1NC(=O)CSc1ncnc2sc(C)c(C)c12`: the B-score result was “inactive”.
`O=C(NCCO)C(=O)NCC(c1ccc2c(c1)OCO2)N1CCN(c2ccc(F)cc2)CC1` (stereo not drawn): the B-score entry is “inactive”.
As to `CSCCC(NC(=O)c1ccc(=O)n(C)n1)c1nc2ccccc2[nH]1` (stereo not drawn), the B-score is -4.99 (active).
As for `CCOC(=O)CNC(=O)N1c2ccccc2Sc2ccccc21`, the B-score entry was “inactive”.
Regarding `COc1ccnc(Oc2ccccc2)n1`, the B-score result is “inactive”.
Regarding `Cc1c(CCOC(=O)CC23CC4CC(CC(C)(C4)C2)C3)sc[n+]1Cc1ccc([N+](=O)[O-])cc1`, the B-score was -5.88 (active).
For the molecule `O=C(Nc1ccc(OCC(=O)N2CCOCC2)cc1)c1cc(F)c(F)cc1Cl`, the B-score entry is “inactive”.
As for `O=C(CN1CCCCCC1)NCCN1C(=O)S/C(=C\c2ccccc2Cl)C1=O`, the B-score was -5 (active).
`CCCc1cc(=O)oc2c(C)c(O)c(CN3CCCCC3)cc12`: the B-score was -5.62 (active).
For `COc1ccc(-c2ccc3nnc(SCC(=O)Nc4ccc(NC(C)=O)cc4)n3n2)cc1`, the B-score result was “inactive”.
Take `COC(=O)c1ccc(CNC(=O)C2CCC(=O)N(Cc3ccccn3)C2)cc1` (stereo not drawn): the B-score result was “inactive”.
The same measure for `COc1ccc(Cl)cc1C(=O)NNC(=S)NC(=O)/C=C/c1ccco1`: “inactive”; for `CCCCOc1ccc(NC(=O)[C@@H]2CCCN2C(=O)C2CCN(S(=O)(=O)c3ccc(C)cc3)CC2)cc1`: “inactive”; for `O=C(Nc1ccccc1-c1nc2ccccc2[nH]c1=O)c1cccs1`: “inactive”.
On to `CN(CC(=O)Nc1ccccc1[N+](=O)[O-])Cc1ccc(Br)cc1`, for which the B-score is -5.44 (active).
With `COc1cc2c(cc1OC)C(c1cccc([N+](=O)[O-])c1)=NCC2`, the B-score result was “inactive”.
Regarding `NNC(=O)C1CCCn2c1nc1sc3c(c1c2=O)CCCC3` (stereo not drawn), the B-score result was “inactive”.
The value for `CCCC(=O)C1CCN(Cc2ccccc2)CC1` was “inactive”; that for `O=C(NCCCN1CCCCC1)C1CCCN(c2ncnc3c2nc2n3CCCCC2)C1` (stereo not drawn) was “inactive”; that for `CC(C)(C)c1cc(CN2CCN(CCC#N)CC2)cc(C(C)(C)C)c1O` was “inactive”.
In the case of `CCOC(=O)N1CCC(O)(c2cc(C)c(C)cc2C)CC1`, the B-score is -9.52 (active).
With `CCN(CC)S(=O)(=O)c1ccc(N2CC(C(=O)NCc3cccnc3)CC2=O)cc1` (stereo not drawn), the B-score is -6.5 (active).
Regarding `CN1CCN(C(=O)N2c3ccccc3CCc3ccccc32)CC1`, the B-score was -6.16 (active).
Regarding `COc1ccc(OC)c(C(=O)c2ccc(C(=O)N3CCN(Cc4csc(C)n4)CC3)cc2)c1`, the B-score entry is “inactive”.
As for `N=c1c2c3c(sc2ncn1N)CCCCC3`, the B-score entry is “inactive”.
The same measure for `C#CC(CCN1CCCCC1)(OC)c1ccccc1` (stereo not drawn): “inactive”; for `CCOC(=O)c1[nH]ncc1CN1CCCC(C(=O)c2ccc(OC)cc2C)C1` (stereo not drawn): “inactive”.
Turning to `CC1CCC(NS(=O)(=O)c2ccc3c(c2)CC(=O)N3)CC1` (stereo not drawn), the B-score entry was “inactive”.
In the case of `Cc1ccccc1-n1nc(C)c2c1N=C1C(Cl)=CC(Cl)=CN1C2c1ccc(C(=O)O)cc1` (stereo not drawn), the B-score entry is “inactive”.
As for `Cc1nc(-c2ccc(F)cc2)c(CC(=O)Nc2cccc(S(=O)(=O)N3CCOCC3)c2)s1`, the B-score result was “inactive”.
`COc1ccc(NC(=O)CN(C)C(=O)c2ccc(COc3ccccc3)o2)cc1`: the B-score result was “inactive”.
The value for `Cn1nnnc1SCC(=O)N1CCN(C(c2ccccc2)c2ccccc2)CC1` was “inactive”; that for `O=[N+]([O-])c1ccccc1Nc1ccc(O)cc1` was -5.49 (active); that for `CN(C)C(CNC(=O)c1cccc(S(=O)(=O)Nc2ccc(Br)cc2)c1)c1ccco1` (stereo not drawn) was “inactive”.
Regarding `C=CCOc1ccc(/C=C/C(=O)OCC(=O)NC2CCCCCC2)cc1`, the B-score result was “inactive”.
The same measure for `OCCN1CCN(C(=S)c2ccc(-c3ccccc3)cc2)CC1`: “inactive”.
The value for `Cc1cc(NC(=O)CN2CCCCC2C)nc2c1c(=O)oc1ccccc12` (stereo not drawn) was “inactive”.
For the molecule `O=S(=O)(Cc1ccccc1)c1nc2ccccc2n1Cc1ccccn1`, the B-score result is “inactive”.
Regarding `C=CCNC(=O)c1ccccc1NC(=O)c1ccc(Cl)c(S(=O)(=O)Nc2cccc(C)c2C)c1`, the B-score entry was “inactive”.
Consider `COc1ccc(C(=O)N2CCc3cc(OC)c(OC)cc3C2c2cccc([N+](=O)[O-])c2)cc1` (stereo not drawn), for which the B-score result was “inactive”.
Take `O=C1N(c2ccc(Cl)cc2)C(c2ccc(Cl)cc2)N2CCCN12` (stereo not drawn): the B-score result is “inactive”.
`O=S1(=O)CCOC[C@H](CC2CCCCC2)N1Cc1ccc(F)cc1`: the B-score result is “inactive”.
For `CCNC(=O)Nc1ccc(S(=O)(=O)Nc2cnc(C)nc2C)cc1`, the B-score entry is “inactive”.
As to `COc1ccc(CC(=O)Nc2c(C(N)=O)oc3ccccc23)cc1`, the B-score result is “inactive”.
As to `O=C(CN1CCN(Cc2ccccc2)CC1)NC(c1ccccc1)c1ccccc1`, the B-score result is “inactive”.
On to `O=C(O)c1ccc(S(=O)(=O)N2CCOCC2)o1`, for which the B-score result was “inactive”.
The value for `COc1ccc2c(C)cc3nnnn3c2c1` was “inactive”.
The same measure for `CCCCOC(=O)CCCc1ccc([N+](=O)[O-])cc1[N+](=O)[O-]`: “inactive”; for `CN(C)CCCN(C(=O)c1ccc(S(=O)(=O)N2CCCCCC2)cc1)c1nc2cc3c(cc2s1)OCCO3`: “inactive”.
As to `Nc1nc(NCCCN2CCOCC2)nc(Nc2ccccc2)c1[N+](=O)[O-]`, the B-score result is “inactive”.
Regarding `c1ccc(-c2cnc(CN3CCN(c4ccccc4)CC3)o2)cc1`, the B-score result was “inactive”.
The same measure for `CC(C)(C)n1nnnc1C(c1ccc2ncccc2c1)N1CCSCC1` (stereo not drawn): -11.5 (active); for `CC(Sc1nnc(CNC(=O)c2ccccc2F)n1C)C(=O)Nc1nccs1` (stereo not drawn): “inactive”.
With `COC(=O)C1=C(C)N(C)C(=S)NC1c1cc(OC)ccc1OC` (stereo not drawn), the B-score entry is “inactive”.
For `Cn1c(S(=O)(=O)O)nc2ccccc21`, the B-score entry was “inactive”.
With `CCOc1ccc(/C(O)=C2/C(=O)C(=O)N(Cc3cccnc3)C2c2ccc(N(C)C)cc2)c(C)c1` (stereo not drawn), the B-score is -6.27 (active).
As for `COc1ccc(OCc2cc(C(=O)N3CCCC3)no2)c2ccccc12`, the B-score result is “inactive”.
In the case of `Cc1cc2oc3ccc(NCCC4CCCN4C)cc3c(=O)c2cc1C` (stereo not drawn), the B-score is -9.21 (active).
The same measure for `N#C/C(=C1/CCCN1)c1ccccn1`: “inactive”; for `S=C(Nc1ccc(Cl)cc1Cl)N1CCCC1`: “inactive”.
The value for `N=c1c2c3c(sc2nc2n1CCCCC2)CCCC3` was -10.6 (active).
Regarding `O=C(O)CSCc1ccc(C(=O)O)o1`, the B-score entry is “inactive”.
For `CCOC(=O)/C=C/CN(C(=O)OC(C)(C)C)S(=O)(=O)N1CC=CC1`, the B-score entry was “inactive”.
As to `O=C(NCc1ccc(Cl)cc1)NCc1ccc(Cl)cc1`, the B-score entry is “inactive”.
As for `CN(C)c1ccc(C2Nc3ccccc3C(=O)N2NS(=O)(=O)c2ccccc2)cc1` (stereo not drawn), the B-score entry is “inactive”.
As to `CCN1CCN(c2c(Cl)cccc2NC(=O)c2ccc(Br)o2)CC1`, the B-score is -12.2 (active).
As to `Cc1ccc(NC2CCCN(C(=O)CCC3(C)CC3)C2)cc1C` (stereo not drawn), the B-score is -5.8 (active).
On to `O=C(CSc1cccc[n+]1[O-])c1ccc(Cl)cc1`, for which the B-score entry is “inactive”.
For `CC(C)CNC(=S)Nc1ccc(F)cc1`, the B-score entry was “inactive”.
The same measure for `O=C(OCCN1C(=O)c2ccccc2C1=O)Oc1ccccc1`: “inactive”; for `Cc1nnc(SCc2ccc(C(=O)c3ccc(Cl)cc3)o2)n1-c1ccccc1`: -6.02 (active).
The value for `O=C(NN1C(=O)C2C3C=CC(C3)C2C1=O)c1ccco1` (stereo not drawn) was “inactive”; that for `C=C(C)Cn1c(C)cc(C)c(S(=O)(=O)c2ccccc2C)c1=O` was “inactive”; that for `N#C/C(C(=S)Nc1ccccc1)=C1/NN=C(N2CCOCC2)N1c1ccccc1` was “inactive”.
As to `Cc1cc(Cl)ccc1C(=O)C1CCCN(C(=O)c2nonc2C)C1` (stereo not drawn), the B-score result is “inactive”.
`CCN(CC)CCCNC(=O)COc1ccc2oc3c(c2c1)CCCC3`: the B-score entry was “inactive”.
Consider `CCCCN(C)CCCNC(=O)c1cc(-c2cccs2)nc2ccccc12`, for which the B-score was -6.6 (active).
In the case of `CC1CC(C)CN(C/C=C/c2ccccc2[N+](=O)[O-])C1` (stereo not drawn), the B-score was -10.9 (active).
The same measure for `CCOc1cccc(/C=N/NC(=S)NCCN2CCOCC2)c1O`: “inactive”.
The value for `COc1ccc(Br)cc1/C=N/Nc1ccc(Cl)c(C(=O)O)c1` was “inactive”; that for `Cc1ccn(CC(=O)N2N=C(C(F)F)CC2(O)C(F)F)n1` (stereo not drawn) was “inactive”; that for `CC(C)c1cc(C(=O)N/N=C/c2ccoc2)c(O)c(C(C)C)c1` was “inactive”.
As for `Cc1cc(Nc2ccc(Cl)cc2)nc(N2CCOCC2)n1`, the B-score result was “inactive”.
The value for `CC(C)CCOc1ccc(C(=O)C[N+]2(C)CCOCC2)cc1` was “inactive”; that for `Cc1cc2c(cc1S(=O)(=O)CCC(=O)NCc1ccccc1)OCC(=O)N2` was “inactive”; that for `O=C(NCCN1CCOCC1)c1cc(-c2cccs2)nc2ccccc12` was “inactive”.
`O=C(CN1CCOCC1)Nc1ccc(NC(=O)CN2CCOCC2)c(Cl)c1`: the B-score entry was “inactive”.
For `Cc1cc(-n2cnc(-c3cn(C)nc3C)n2)no1`, the B-score result is “inactive”.
As for `O=C1c2ccccc2C(=O)c2c1cccc2N1CCN(C/C=C/c2ccccc2)CC1`, the B-score result was “inactive”.
As to `N=c1c2c3c(sc2ncn1N)CCCC3`, the B-score result is “inactive”.
Consider `COc1ccc(-c2nonc2NC(=O)c2oc3ccc(F)cc3c2C)cc1OC`, for which the B-score entry is “inactive”.
The same measure for `Cn1cnnc1Sc1ccc(CN2CCN(C3CCCC3)C(CCO)C2)o1` (stereo not drawn): “inactive”.
As for `O=C(C1CCN(S(=O)(=O)Cc2ccccc2)CC1)N1CCCc2ccccc21`, the B-score is -5.01 (active).
With `O=S(=O)(Cc1nnnn1-c1ccccc1)c1ccccc1`, the B-score result was “inactive”.
On to `CC(C)CCNC(=O)C(C)N(C(=O)Cn1nnc(-c2ccc(F)cc2)n1)C1CCCC1` (stereo not drawn), for which the B-score result is “inactive”.
For `Cc1ccc(NC(=S)N(CCCN2CCCC2)Cc2cccn2Cc2ccc(Cl)cc2)cc1`, the B-score was -5.03 (active).
As to `O=C(N/N=C\c1cccnc1)c1cc(-c2ccccc2)nc2c(Cl)cccc12`, the B-score result is “inactive”.
`CCn1c(C)cc(=O)cc1-c1ccc(Cl)cc1`: the B-score result is “inactive”.
As for `COc1cc(CNC2CCCCC2)c(Br)cc1OC1CCCC1`, the B-score entry is “inactive”.
Regarding `CCOc1cccc(/C(O)=C2/C(=O)C(=O)N(CCOC)C2c2ccncc2)c1` (stereo not drawn), the B-score result is “inactive”.
In the case of `Cc1csc2ncc(C(=O)N(Cc3ccccc3)c3ccccn3)c(=O)n12`, the B-score entry is “inactive”.
For `O=C(COC(=O)CC1CC2CCC1C2)NC(=O)NC1CCCC1` (stereo not drawn), the B-score result is “inactive”.
The same measure for `c1ccc2c(c1)OCCOCCOCCO2`: “inactive”.
As for `CC(C)(C)c1ccc(C(=O)NCc2nnc(SCC(=O)N3CCCc4ccccc43)n2-c2ccccc2)cc1`, the B-score result is “inactive”.
As to `COc1ccccc1C1CCN(c2ccc([N+](=O)[O-])cn2)CC1`, the B-score result is “inactive”.
Take `CCCCCOc1ccc(CSC2=NCCN2)cc1[N+](=O)[O-]`: the B-score was -7.13 (active).
As for `CCN(CC)C(=O)CSc1ncnc2c1cnn2-c1ccccc1`, the B-score entry was “inactive”.
The same measure for `CCCC(=O)Nc1ccc(C(=O)NCCCn2ccnc2)cc1`: -6.02 (active); for `CC(C)(C)n1nnnc1C(c1ccc(Cl)cc1)N1CCSCC1` (stereo not drawn): “inactive”; for `CSCCC(NC(=O)c1cc([N+](=O)[O-])cc([N+](=O)[O-])c1)c1nc2ccccc2[nH]1` (stereo not drawn): “inactive”.
